In PubChem BioAssay (NCATS):
Inconclusive results are not listed. Active and inactive are the calls of the source. Unless noted, calls follow the shape of the dose curve; as a rule, active = well fitted curve in the direction sought with a large enough effect; inconclusive = small, poorly fitted or top-dose-only effect, or another doubt; inactive = no such curve, though single readings can be large; an effect the other way counts as inactive or inconclusive.

How the values were obtained:
[1] = biological target: T1, Hexokinase-4 (Homo sapiens) + Glucokinase regulatory protein (Homo sapiens) (UniProt P35557+Q14397); experiment: qHTS assay for inhibitors of recombinant human GCK-GKRP interaction: Diaphorase-coupled assay (AID 743205)
T1 sequence (P35557 whole entry, looked up): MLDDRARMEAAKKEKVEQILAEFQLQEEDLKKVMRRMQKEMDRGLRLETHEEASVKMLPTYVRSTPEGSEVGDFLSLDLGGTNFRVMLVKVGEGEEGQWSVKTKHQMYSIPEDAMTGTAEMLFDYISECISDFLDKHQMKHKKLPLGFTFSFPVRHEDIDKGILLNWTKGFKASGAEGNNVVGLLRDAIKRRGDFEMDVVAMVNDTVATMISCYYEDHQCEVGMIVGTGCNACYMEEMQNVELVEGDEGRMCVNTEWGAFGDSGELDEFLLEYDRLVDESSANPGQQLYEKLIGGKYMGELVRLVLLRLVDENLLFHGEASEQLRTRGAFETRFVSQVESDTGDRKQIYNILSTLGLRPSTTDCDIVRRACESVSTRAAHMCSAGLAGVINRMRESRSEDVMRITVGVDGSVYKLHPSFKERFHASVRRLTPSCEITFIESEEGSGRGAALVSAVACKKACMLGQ
T1 sequence (Q14397 whole entry, looked up): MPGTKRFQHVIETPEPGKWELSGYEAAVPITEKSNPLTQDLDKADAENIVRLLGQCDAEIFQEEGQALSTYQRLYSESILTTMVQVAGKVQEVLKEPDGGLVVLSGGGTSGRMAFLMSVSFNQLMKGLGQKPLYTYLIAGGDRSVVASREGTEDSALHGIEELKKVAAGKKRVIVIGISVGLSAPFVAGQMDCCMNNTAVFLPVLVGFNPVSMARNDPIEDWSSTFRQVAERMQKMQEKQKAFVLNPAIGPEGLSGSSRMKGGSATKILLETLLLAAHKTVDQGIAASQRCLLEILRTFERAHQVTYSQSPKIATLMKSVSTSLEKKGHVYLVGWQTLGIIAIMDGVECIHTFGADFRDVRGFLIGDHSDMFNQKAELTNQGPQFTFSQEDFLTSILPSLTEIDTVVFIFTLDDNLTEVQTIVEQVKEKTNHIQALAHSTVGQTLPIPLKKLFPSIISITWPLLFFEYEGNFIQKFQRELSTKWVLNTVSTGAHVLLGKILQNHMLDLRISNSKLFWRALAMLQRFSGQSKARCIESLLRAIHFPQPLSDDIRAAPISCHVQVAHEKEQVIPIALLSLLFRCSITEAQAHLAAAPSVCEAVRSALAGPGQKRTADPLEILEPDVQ
Procedure, shortened: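 A kinetic fluorescence read (Ex 525/Em 590 nm, every minute for 30 minutes) tracked resorufin from a G6PDH-diaphorase coupled GCK reaction. It contained 10 nM GST-GCK, 10 nM FLAG-GKRP, 5 mM glucose, 0.4 mM ATP in Hepes pH 7.6. Normalized to with/without-enzyme DMSO controls.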

[2] = biological target: T1, Hexokinase-4 (Homo sapiens) + Glucokinase regulatory protein (Homo sapiens); experiment: qHTS assay for inhibitors of recombinant human GCK-GKRP interaction: ADP-Glo assay (AID 743206);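 also: plate controls were DMSO plus enzyme for no effect and no enzyme for full effect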
Procedure, shortened: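 Pin-transferred compounds meet a 15 nM GST-GCK/15 nM FLAG-GKRP/2 uM S6P mix (dispense concentrations). ATP is then added to 0.4 mM final with 5 mM glucose, and the reaction runs 60 min at room temperature. ADP is quantified luminescently.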

[3] = biological target: T1, Hexokinase-4 (Homo sapiens) + Glucokinase regulatory protein (Homo sapiens); experiment: qHTS assay for inhibitors of recombinant human GCK-GKRP interaction: HTRF assay (AID 743207);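 also: 0% = DMSO with GCK present and -100% = DMSO wells lacking GCK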
Procedure, shortened: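 After 60 min equilibration at room temperature with anti-FLAG XL665 and anti-GST antibodies, FRET ratio (665/615 nm, excitation 320 nm) was read. Proteins: GST-GCK and FLAG-GKRP, each 5 nM, plus 2 uM S6P, pH 7.1 buffer; GCK-free wells define minimum signal.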

[4] = qHTS Assay for Identifying Gametocytocidal Compounds (AID 743244);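 also: % is scaled to controls: 0 for no effect and ±100 for the full control effect; actives lower the fluorescent signal which means gametocytes are killed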; settings: P. falciparum 3D7 stage III-V gametocytes, alamarBlue, 72 h; max response: stronger effect = lower value
Procedure, shortened: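 3D7 gametocytes, stages III–V, 20,000/well; cpd 72 h, 37 °C/5% CO2; + alamarBlue 24 h; fluor. Ex 525/Em 598.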

[5] = biological target: Atrial natriuretic peptide receptor 1 (Homo sapiens) (UniProt P16066); experiment: Natriuretic polypeptide receptor (hNpr1) antagonism - Pilot screen (AID 1347049; calls by dose curve;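 also: HEK293 cells with hNpr1 and GloSensor cGMP luciferase stimulated by 0.1 nM hNppA; agonist-evoked cGMP luminescence read 20 min after hNppA addition; series mostly up to about 58 µM; % is scaled to controls: 0 for no effect and ±100 for the full control effect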)
Chain of Atrial natriuretic peptide receptor 1 (Homo sapiens) (P16066 whole entry, looked up): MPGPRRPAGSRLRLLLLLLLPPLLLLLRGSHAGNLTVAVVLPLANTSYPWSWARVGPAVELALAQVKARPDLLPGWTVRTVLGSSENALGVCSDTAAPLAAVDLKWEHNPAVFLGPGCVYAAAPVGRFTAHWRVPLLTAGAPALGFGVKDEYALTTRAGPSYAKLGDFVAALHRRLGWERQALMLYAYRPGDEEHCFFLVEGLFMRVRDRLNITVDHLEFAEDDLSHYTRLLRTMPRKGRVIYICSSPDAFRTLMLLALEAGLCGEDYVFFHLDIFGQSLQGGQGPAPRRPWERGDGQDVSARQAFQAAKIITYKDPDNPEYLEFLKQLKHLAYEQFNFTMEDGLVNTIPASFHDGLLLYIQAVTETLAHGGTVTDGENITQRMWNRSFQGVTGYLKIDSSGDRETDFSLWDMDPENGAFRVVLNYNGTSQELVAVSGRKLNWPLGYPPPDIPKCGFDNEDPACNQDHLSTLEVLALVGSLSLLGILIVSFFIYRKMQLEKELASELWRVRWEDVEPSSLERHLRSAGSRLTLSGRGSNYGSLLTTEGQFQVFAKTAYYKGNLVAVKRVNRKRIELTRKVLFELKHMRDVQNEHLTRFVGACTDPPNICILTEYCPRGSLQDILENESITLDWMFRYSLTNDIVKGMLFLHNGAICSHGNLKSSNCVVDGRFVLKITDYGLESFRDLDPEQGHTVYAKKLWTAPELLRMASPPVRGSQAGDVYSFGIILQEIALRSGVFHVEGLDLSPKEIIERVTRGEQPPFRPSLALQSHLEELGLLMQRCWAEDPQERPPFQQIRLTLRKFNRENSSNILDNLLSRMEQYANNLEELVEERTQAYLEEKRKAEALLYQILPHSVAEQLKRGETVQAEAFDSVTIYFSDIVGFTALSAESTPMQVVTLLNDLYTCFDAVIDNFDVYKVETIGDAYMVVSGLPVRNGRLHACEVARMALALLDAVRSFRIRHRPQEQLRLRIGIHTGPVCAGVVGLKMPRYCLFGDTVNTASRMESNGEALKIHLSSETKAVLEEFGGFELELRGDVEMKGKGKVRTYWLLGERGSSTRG
Procedure, shortened: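 Receptor antagonism read as cGMP-dependent luminescence in hNpr1/pGS-40F HEK293 cells: pre-read after 30 min compound exposure, post-read 20 min after hNppA agonist at 0.1 nM final, all at room temperature, protected from light; A-71915 titration as control.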

[6] = biological target: Atrial natriuretic peptide receptor 2 (Homo sapiens) (UniProt P20594); experiment: Natriuretic polypeptide receptor (hNpr2) antagonism - Pilot subtype selectivity assay (AID 1347050; calls by dose curve; also: % is scaled to controls: 0 for no effect and ±100 for the full control effect)
Procedure, shortened: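 Antagonist mode: compounds (LOPAC1280, seven 1:5 dilutions) added 30 min before 1 nM hNppC stimulation of hNpr2-HEK293 cGMP-sensor cells; luminescence read before and 20 min after agonist at ambient temperature.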

[7] = NS1 protein of Zika virus - qHTS assay to identify small molecule inhibitors in human HEK 293 cells (AID 1347053);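 also: series mostly up to about 46 µM; plate controls were infected untreated cells for no effect and uninfected cells for full effect; nearly all actives have a fitted effect of over 55% in size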
Procedure, shortened: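 Readout was TR-FRET using paired anti-NS1 antibodies after 24 h infection of HEK 293 cells with ZIKV MR766 (MOI = 0.5). Compound preceded virus by 1 h; reduced signal reflects lower NS1 expression.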

[8] = biological target: T2, Tyrosine-protein phosphatase non-receptor type substrate 1 (Homo sapiens) + Leukocyte surface antigen CD47 (Homo sapiens) (UniProt P78324+Q08722); experiment: CD47-SIRPalpha protein protein interaction - LANCE assay qHTS validation (AID 1347057; active = well fitted curve in the direction sought with a large enough effect in the signal ratio, with a control signal flat, not every such curve was filed as active; the % refers to the signal ratio; also: series mostly up to about 38 µM; 0% is about no effect)
T2 sequence (P78324 whole entry, looked up, the tested form may be a part): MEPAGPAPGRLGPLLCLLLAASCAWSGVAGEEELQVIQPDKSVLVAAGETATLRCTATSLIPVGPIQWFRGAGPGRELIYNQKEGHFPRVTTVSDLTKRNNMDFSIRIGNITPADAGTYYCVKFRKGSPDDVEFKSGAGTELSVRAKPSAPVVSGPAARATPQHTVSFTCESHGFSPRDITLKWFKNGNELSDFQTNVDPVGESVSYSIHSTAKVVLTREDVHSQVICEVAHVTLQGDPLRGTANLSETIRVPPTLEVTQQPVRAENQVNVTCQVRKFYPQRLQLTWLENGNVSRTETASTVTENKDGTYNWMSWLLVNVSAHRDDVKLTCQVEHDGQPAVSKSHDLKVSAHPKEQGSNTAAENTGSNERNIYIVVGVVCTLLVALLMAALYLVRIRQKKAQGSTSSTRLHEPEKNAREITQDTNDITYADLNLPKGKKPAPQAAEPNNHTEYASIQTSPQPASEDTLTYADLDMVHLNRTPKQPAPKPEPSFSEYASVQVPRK
T2 sequence (Q08722 whole entry, looked up, the tested form may be a part): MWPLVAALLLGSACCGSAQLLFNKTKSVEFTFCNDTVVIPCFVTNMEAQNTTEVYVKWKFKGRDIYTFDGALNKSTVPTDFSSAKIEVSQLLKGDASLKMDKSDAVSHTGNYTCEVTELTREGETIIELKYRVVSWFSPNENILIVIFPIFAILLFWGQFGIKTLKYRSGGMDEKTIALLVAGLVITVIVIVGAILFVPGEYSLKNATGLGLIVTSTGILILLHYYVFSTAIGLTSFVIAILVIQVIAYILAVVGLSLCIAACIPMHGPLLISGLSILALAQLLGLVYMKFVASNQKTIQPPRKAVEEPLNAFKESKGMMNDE
Procedure, shortened: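 Inhibition of soluble CD47/SIRPalpha ectodomain association by titrated compounds, measured as 665/615 nm time-resolved FRET ratio after sequential 30 min room-temperature incubations.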

[9] = biological target: T2, Tyrosine-protein phosphatase non-receptor type substrate 1 (Homo sapiens) + Leukocyte surface antigen CD47 (Homo sapiens); experiment: CD47-SIRPalpha protein protein interaction - Alpha assay qHTS validation (AID 1347059);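 also: bead proximity luminescence from CD47 binding SIRPalpha after compound preincubation with SIRPalpha; % is scaled to controls: 0 for no effect and ±100 for the full control effect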
Procedure, shortened: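 AlphaScreen signal between CD47-His (12.5 nM) and biotin-SIRPalpha (25 nM) soluble extracellular domains, bead-captured via Ni-NTA and streptavidin. Compounds, in 7-point titrations, met SIRPalpha 30 min before CD47; PBS pH 7.4 with 0.05% IGEPAL.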

[10] = biological target: Parathyroid hormone/parathyroid hormone-related peptide receptor (Homo sapiens) (UniProt Q03431); experiment: qHTS for PTHR1 Agonists: Optimization Screen against the NCGC LOPAC library (AID 1347079);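 also: GloSensor cAMP luminescence in HEK-293 GP2 cells expressing human PTHR1 with IBMX; 0% is about no effect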
Chain of Parathyroid hormone/parathyroid hormone-related peptide receptor (Homo sapiens) (Q03431 whole entry, looked up): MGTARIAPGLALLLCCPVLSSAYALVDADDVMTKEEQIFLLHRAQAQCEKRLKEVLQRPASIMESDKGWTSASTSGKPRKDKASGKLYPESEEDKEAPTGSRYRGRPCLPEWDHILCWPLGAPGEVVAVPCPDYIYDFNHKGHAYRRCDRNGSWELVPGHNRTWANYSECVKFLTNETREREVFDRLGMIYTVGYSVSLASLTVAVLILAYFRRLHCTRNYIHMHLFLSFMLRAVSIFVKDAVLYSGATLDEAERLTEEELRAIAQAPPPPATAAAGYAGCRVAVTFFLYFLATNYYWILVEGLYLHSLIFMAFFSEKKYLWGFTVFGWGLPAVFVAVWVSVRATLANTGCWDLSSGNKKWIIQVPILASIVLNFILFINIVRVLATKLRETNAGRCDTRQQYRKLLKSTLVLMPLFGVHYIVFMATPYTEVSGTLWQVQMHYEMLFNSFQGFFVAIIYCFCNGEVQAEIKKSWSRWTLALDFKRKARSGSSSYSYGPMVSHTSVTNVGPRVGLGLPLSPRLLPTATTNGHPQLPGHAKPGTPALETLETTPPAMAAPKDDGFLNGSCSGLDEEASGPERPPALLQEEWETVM
Procedure, shortened: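 HEK-293 GP2 cells, PTHR1 + GloSensor cAMP; 3000 cells/well, o/n. Luciferin + IBMX 0.5mM each (stock), 1 hr 37C. Cpd titration, 1 hr 37C. Lum after 15 min RT. Ctrl M-PTH(1-15) top 10uM.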

[11] = tested on: Zika virus NS2B-NS3 protease (unlinked); experiment: Optimization of GU AMC qHTS for Zika virus inhibitors: Unlinked NS2B-NS3 protease assay (AID 1347151); also: potency is read from the fitted curve at half-maximal effect; nearly all actives have a fitted effect of over 80% in size
Procedure, shortened: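 Fluorescence gain (340/450 nm) over 15 min at room temperature, ~20% conversion, gave percent inhibition fitted to a 4-parameter Hill equation; enzyme was unlinked NS2B-NS3 (25 nM final), pH 8.0 Tris buffer.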

[12] = biological target: Lysine-specific demethylase 5B (Homo sapiens) (UniProt Q9UGL1); experiment: Optimization screen for KDM5B Histone Demethylases FDH coupled qHTS against the LOPAC library (AID 1347166); also: 0% is about no effect
Procedure, shortened: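 KDM5BDeltaAP (200nM final) in 50mM HEPES pH 7.5, 0.01% Tween-20 was preincubated with compound for 10 min at room temperature. A substrate mix of 12.5uM H3K4Me3, 25uM a-ketoglutarate, ascorbate, Fe2+, NAD+ and formaldehyde dehydrogenase was then added. NADH fluorescence (340/450 nm) was read initially and after 30 min.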

[13] = qHTS to identify inhibitors of the type 1 interferon - major histocompatibility complex class I in skeletal muscle: primary screen against the NCATS LOPAC collection (AID 1347405);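 also: lytic HiBiT luminescence reporting HLA-B protein level; % is scaled to controls: 0 for no effect and ±100 for the full control effect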
Procedure, shortened: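 After 24 h at 37 C with compounds (7-point, 1:4.3 dilutions, 46 uM top final) plus 4 ng/ml IFN-beta, luminescence from lytic HiBiT detection was measured. HLA-B*08:01 in C25cl48 myoblasts carried an endogenous C-terminal HiBiT tag; medium lacked dexamethasone.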

[14] = qHTS for inhibitors of adenylyl cyclases using a fission yeast platform: a pilot screen against the NCATS LOPAC library (AID 1347410);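 also: plate controls were DMSO vehicle for no effect and DPI positive control for full effect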
Procedure, shortened: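 GFP from fbp1-GFP reporter, read by Acumen laser cytometry, indicates AC inhibition in fission yeast expressing AC9, GNAS and PDE4D2. Cells grown 18 h in the dark at 30C with compounds, final up to 57 uM.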

[15] = biological target: Single-stranded DNA cytosine deaminase (Homo sapiens) (UniProt Q9GZX7); experiment: Validation qHTS assay for inhibitors of Activation Induced Cytidine Deaminase (AID): AID signal (AID 1347429); also: % is scaled to controls: 0 for no effect and ±100 for the full control effect
Chain of Single-stranded DNA cytosine deaminase (Homo sapiens) (Q9GZX7 whole entry, looked up): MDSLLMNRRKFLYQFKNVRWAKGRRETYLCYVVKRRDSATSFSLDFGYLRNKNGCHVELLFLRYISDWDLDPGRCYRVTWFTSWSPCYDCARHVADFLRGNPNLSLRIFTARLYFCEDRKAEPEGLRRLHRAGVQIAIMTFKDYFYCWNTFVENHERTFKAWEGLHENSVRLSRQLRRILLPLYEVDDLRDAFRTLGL
Procedure, shortened: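 Compounds (final up to 114 uM) preincubated with AID plus UDG; 250 nM DJC20/DJC23 substrate mix (4x stock) added, 4 hr at room temperature, then NaOH, 30 min. Read 1 fluorescence at 540 nm excitation, 590 nm emission.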

[16] = Primary qHTS for inhibitors of La Crosse Virus (LACV) - induced cell death in SH-SY5Y cells (AID 1508616);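 also: top concentration of the series differs between compounds; 0% = infected DMSO wells and 100% = uninfected DMSO wells; higher means more rescue of cells from virus-induced death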
Procedure, shortened: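 Rescue of virus-induced death was read as ATPLite luminescence after 6 days at 37C, scaled between DMSO wells with LACV and without virus. Cells were SH-SY5Y, 6000/well, infected at 0.01 MOI after compound addition.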

[17] = Primary qHTS for small molecule stabilizers of the endoplasmic reticulum resident proteome: Secreted ER Calcium Modulated Protein (SERCaMP) assay (AID 1508630); also: % is scaled to controls: 0 for no effect and ±100 for the full control effect
Procedure, shortened: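 The SH-SY5Y reporter protocol was run at 3 concentrations up to 38.3 uM (primary) or 11 concentrations (follow-up): 16 h compound, 100 nM thapsigargin for 4 h, then extracellular luciferase luminescence.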

Papain (Carica papaya) = Papain (Carica papaya) (UniProt P00784); experiment: Primary qHTS assay for inhibitors of the protease papain (AID 1645873)
Chain of Papain (Carica papaya) (P00784 whole entry, looked up, the tested form may be a part): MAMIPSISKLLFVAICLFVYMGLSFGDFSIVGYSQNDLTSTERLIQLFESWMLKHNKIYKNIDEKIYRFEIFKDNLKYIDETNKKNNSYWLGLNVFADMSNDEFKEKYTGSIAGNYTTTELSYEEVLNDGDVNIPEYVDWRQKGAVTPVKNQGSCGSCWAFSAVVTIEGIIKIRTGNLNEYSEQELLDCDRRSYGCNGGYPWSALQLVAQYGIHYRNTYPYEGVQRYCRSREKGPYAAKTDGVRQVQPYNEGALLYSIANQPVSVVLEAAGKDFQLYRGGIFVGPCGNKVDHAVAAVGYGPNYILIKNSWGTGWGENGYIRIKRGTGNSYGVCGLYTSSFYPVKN

[18] = Primary qHTS for inhibitors of nuclear receptor binding SET domain protein 2 (NSD2) in an isogenic RCH-ACV NSD2 p.E1099K mutant (9B) (AID 1645876); also: % is scaled to controls: 0 for no effect and ±100 for the full control effect; nearly all actives have a fitted effect of over 70% in size
[19] = biological target: Metallo-beta-lactamase type 2 (Klebsiella pneumoniae) (UniProt C7C422); experiment: qHTS to identify inhibitors of the New Delhi Metallo-beta-lactamase (NDM): assay validation screen against the NCATS LOPAC Collection (AID 1794843)
Chain of Metallo-beta-lactamase type 2 (Klebsiella pneumoniae) (C7C422 whole entry, looked up): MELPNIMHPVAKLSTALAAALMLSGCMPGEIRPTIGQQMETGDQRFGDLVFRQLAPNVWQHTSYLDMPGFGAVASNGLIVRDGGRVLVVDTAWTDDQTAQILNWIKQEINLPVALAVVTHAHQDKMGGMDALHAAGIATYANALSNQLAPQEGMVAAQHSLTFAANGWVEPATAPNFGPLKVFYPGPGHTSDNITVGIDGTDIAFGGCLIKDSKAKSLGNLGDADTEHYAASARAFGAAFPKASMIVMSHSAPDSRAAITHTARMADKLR
Procedure, shortened: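 NDM-1 at 2 nM final in 50 mM HEPES pH 7.0, 1 uM ZnSO4, 0.01% Tween20, preincubated with LOPAC compounds pinned in DMSO; 50 uM nitrocefin (stock) added. Hydrolysis read as absorbance at 485 nm in the plateau phase.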

[20] = biological target: Glutathione peroxidase 1 (Homo sapiens) (UniProt P07203); experiment: Primary qHTS Assay for Inhibitors of Recombinant Selenoprotein Glutathione Peroxidase 1 (GPX1) (AID 1845191); also: nearly all actives have a fitted effect of over 65% in size
Chain of Glutathione peroxidase 1 (Homo sapiens) (P07203 whole entry, looked up): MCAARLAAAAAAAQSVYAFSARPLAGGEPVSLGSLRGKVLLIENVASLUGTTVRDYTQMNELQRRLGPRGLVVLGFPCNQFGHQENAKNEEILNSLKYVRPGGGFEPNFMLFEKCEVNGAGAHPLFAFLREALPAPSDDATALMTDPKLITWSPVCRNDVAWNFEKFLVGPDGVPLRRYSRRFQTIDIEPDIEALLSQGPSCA
Procedure, shortened: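 NADPH consumption tracked by fluorescence at 340/450 nm between t=0 and t=15 min, room temperature. Final mix: 10 nM GPX1, 100 nM glutathione reductase, 1 mM GSH, 0.5 mM NADPH, 0.5 mM cumene hydroperoxide, 0.01% BSA; 30 min compound–enzyme preincubation.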

[21] = biological target: Phospholipid hydroperoxide glutathione peroxidase GPX4 (Homo sapiens) (UniProt P36969); experiment: Primary qHTS Assay for Inhibitors of Recombinant Selenoprotein Glutathione Peroxidase 4 (GPX4) (AID 1845192); settings: outcome: dose series up to 50 µM unless noted; also: series mostly up to about 50 µM; % is scaled to controls: 0 for no effect and ±100 for the full control effect; nearly all actives have a fitted effect of over 65% in size
Chain of Phospholipid hydroperoxide glutathione peroxidase GPX4 (Homo sapiens) (P36969 whole entry, looked up): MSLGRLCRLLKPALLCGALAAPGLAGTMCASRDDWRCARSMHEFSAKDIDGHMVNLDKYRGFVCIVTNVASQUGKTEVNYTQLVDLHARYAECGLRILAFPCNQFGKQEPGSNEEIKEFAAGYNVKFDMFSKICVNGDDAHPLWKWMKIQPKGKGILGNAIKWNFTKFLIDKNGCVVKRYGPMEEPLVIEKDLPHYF
Procedure, shortened: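 NADPH consumption followed by fluorescence at 340/450 nm, t=0 and after 15 min at room temperature. Reaction started with cumene hydroperoxide (0.5 mM final) after 30 min compound–GPX4 preincubation; final 200 nM GPX4, 100 nM GR, 1 mM GSH, 0.5 mM NADPH.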

[22] = qHTS drug screen for cell cycle checkpoint inhibitors in PARPi-resistant BRCA-mutant ovarian cancer cell lines. (AID 1963452; calls by dose curve); settings: PEO1/OlaR viability, CellTiter-Glo luminescence, 96 h, stronger effect = lower value
Procedure, shortened: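 PEO1, PEO4 and PEO1/OlaR ovarian cancer cells, 600 per well, exposed 96 h at 37C to a dilution series. Viability read by CellTiter-Glo luminescence, normalized to DMSO and empty wells; activity summarized as Z-AUC.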

CCc1ccc(/C=C2/SC(=S)NC2=O)cc1
inactive: outcome [1] | outcome [2] | outcome [3] | max response [4] 30.7% | Potency [5] | Potency [6] | outcome [7] | outcome [8] | Potency [9] | outcome [10] | outcome [12] | Potency [13] | outcome [14] | Potency [15] | outcome [16] | Potency [17] | Potency (Papain (Carica papaya)) | Potency [18] | Potency [19] | Potency [20] | Potency [21] | Z-AUC [22] 0.0868
0.763: Z-AUC ([22]; measured here: PEO4 Z-AUC)
active: Potency [11] 23.8 µM
0.677: Z-AUC ([22]; measured here: PEO1 parental Z-AUC)
